Measured values published in the supplement of paper PMC13380429.

Test system: Vero E6 infected with SARS-CoV-2
Assay: inhibition of SARS-CoV-2 cytopathic effect; higher = more antiviral protection, active = above 15
Settings: 48 h

Measured: inhibition of SARS-CoV-2 cytopathic effect

CC(C)(O)c1coc(S(=O)(=O)NC(=O)Nc2c3c(cc4c2CCC4)CCC3)c1
inactive: 1 nM -0.7% | 8.33 nM -2.3% | 100 nM -3.97% | 833.33 nM 0.34% | 10000 nM -0.6%

CC(C)(O)CS(=O)(=O)Nc1ccc2c(c1)CCN(C(=O)COc1cccnc1)C2 [Nampt-IN-1]
inactive: 1 nM -1.96% | 8.33 nM -2.55% | 100 nM -5.64% | 833.33 nM -15.6% | 10000 nM -25.6%

NP(N)(=O)NC(=O)c1ccc(F)cc1 [flurofamide]
inactive: 1 nM 3.53% | 8.33 nM -1.42% | 100 nM -1.3% | 833.33 nM 0.9% | 10000 nM 5.62%

Nc1ccn([C@@H]2CS[C@H](CO)O2)c(=O)n1 [lamivudine]
inactive: 1 nM -0.38% | 8.33 nM 0.6% | 100 nM -0.56% | 833.33 nM -0.22% | 10000 nM 4.96%

CC[C@H](CO)Nc1nc(Nc2cccc(-c3ccccn3)c2)c2ncn(C(C)C)c2n1
inactive: 1 nM -2.32% | 8.33 nM 0.36% | 100 nM 0.93% | 833.33 nM 1.09% | 10000 nM -7.74%

O=c1ccn([C@@H]2O[C@H](CO)[C@@H](O)[C@H]2O)c(=O)[nH]1 [uridine]
inactive: 1 nM 0.24% | 8.33 nM 0.14% | 100 nM 0.2% | 833.33 nM -1.16% | 10000 nM 2.27%

C[C@@H]([C@H](O)c1ccc(O)cc1)N1CCC(Cc2ccccc2)CC1 (racemic) [ifenprodil]
inactive: 1 nM 2.09% | 8.33 nM -0.2% | 100 nM 0.52% | 833.33 nM 0.72% | 10000 nM -6.19%
